Assay outcomes as filed in PubChem.
KCNQ2 inh: blocks the rat KCNQ2 potassium channel. O88943. CHO-K1 KCNQ2, FluxOR thallium flux, 20 min; stronger effect = lower value. B-score at 10 µM. actives 1.1% (n = 310,000);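 active = fluorescence ratio B-score at most minus 3 library SDs, with starting brightness B-score within 2 library SDs, cut at about -5.5 in these data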
Target sequence (O88943 whole entry, looked up): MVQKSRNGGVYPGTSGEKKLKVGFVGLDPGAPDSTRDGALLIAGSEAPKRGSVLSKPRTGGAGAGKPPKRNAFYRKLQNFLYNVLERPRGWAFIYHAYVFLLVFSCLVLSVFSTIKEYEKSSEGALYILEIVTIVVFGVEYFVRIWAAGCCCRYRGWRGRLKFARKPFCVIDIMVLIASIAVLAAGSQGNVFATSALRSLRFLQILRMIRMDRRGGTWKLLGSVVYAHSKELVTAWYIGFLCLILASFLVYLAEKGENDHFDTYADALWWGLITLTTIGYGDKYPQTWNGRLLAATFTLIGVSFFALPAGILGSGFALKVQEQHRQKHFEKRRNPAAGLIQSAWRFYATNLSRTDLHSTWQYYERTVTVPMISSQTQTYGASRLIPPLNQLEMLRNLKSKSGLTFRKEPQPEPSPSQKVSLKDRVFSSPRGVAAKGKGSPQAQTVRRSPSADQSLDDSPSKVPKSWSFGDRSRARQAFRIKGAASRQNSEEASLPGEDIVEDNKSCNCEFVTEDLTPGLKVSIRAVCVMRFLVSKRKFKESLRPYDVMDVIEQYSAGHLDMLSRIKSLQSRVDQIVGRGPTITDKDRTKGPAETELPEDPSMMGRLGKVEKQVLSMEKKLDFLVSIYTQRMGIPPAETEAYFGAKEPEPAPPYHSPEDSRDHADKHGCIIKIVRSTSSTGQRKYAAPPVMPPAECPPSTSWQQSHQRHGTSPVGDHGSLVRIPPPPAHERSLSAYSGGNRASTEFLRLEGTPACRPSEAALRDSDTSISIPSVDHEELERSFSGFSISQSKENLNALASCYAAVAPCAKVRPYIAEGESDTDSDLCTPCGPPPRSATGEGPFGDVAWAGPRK
KCNQ2 enhance: potentiators of rat KCNQ2 potassium channel; CHO-K1 KCNQ2, FluxOR thallium flux fluorescence; stronger effect = higher value; O88943; B-score at 10 µM; actives 0.54% (n = 310,000);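 active = fluorescence ratio B-score at least 3 SD of library B-scores, with initial fluorescence B-score within 3 of them, cut at about 5.3 in these data; same plate scores as AID 2156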;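 note: B-score of peak minus minimum over baseline fluorescence ratio after K+ and Tl+ stimulus; positive B-score means potentiation of KCNQ2 with more thallium influx and brighter signal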
Numbers stand for hits; – = inactive; · = not tested or not shown. The list is not random: actives were taken first. Their share in the collection is about 1.6%.

SMILES | KCNQ2 inh | KCNQ2 enhance
Cc1ccc(C(=O)Nc2ccc3c(c2)CCC3)cc1 | – | –
Cc1ccc(N(C(=O)Cc2cccs2)C(C(=O)NC2CCCCC2)c2ccccn2)cc1C (stereo not drawn) | -6.2 | –
CC(=O)N1CCC(N(CCN2CCOCC2)C(=S)Nc2ccccc2C)CC1 | – | –
Cc1ccc(C(=O)Nc2c(-c3cccs3)nc3cc(C)ccn23)cc1 | – | –
Cc1ccc(-c2cc(C(=O)NCc3ccccn3)c3ccccc3n2)cc1C | -6.1 | –
Cc1ccc(S(=O)(=O)N2CCC(=O)N(C(COCc3ccc(C(F)(F)F)cc3)Cc3ccccc3)CC2)cc1 (stereo not drawn) | -6.1 | –
CC1CCc2sc(-c3n[nH]c(=S)o3)cc2C1 (stereo not drawn) | – | –
O=C(NC(=S)Nc1ncc(Br)cc1Br)c1ccccc1 | – | –
Cc1occc1C(=O)N1CCN(C(c2ccccc2)c2ccccc2)CC1 | -6.4 | –
CC(C)CC(CO)N1CCN(C(=O)c2ccc(Cl)cc2)CCC1=O (stereo not drawn) | – | ·
Cc1ccccc1-c1nc(C#N)c(N2CCC(C)CC2)o1 | -8.1 | –
Cc1ccc2oc(C(=O)N(Cc3ccncc3)CC3CCCO3)c(C)c2c1 (stereo not drawn) | – | ·
S=C1NC2(CCCCC2)Nc2ccccc21 | – | ·
c1cn(-c2ncnc3sc4c(c23)CCCC4)cn1 | – | ·
O=c1cc(-c2c(O)c3ccccc3n(Cc3ccccc3)c2=O)[nH][nH]1 | -6.8 | –
CCOC(=O)c1cc(C(C)(C)C)oc1CN | – | –
N#Cc1nc(COc2cccc(Cl)c2)oc1N1CCCC1 | – | ·
CN(C(=O)CSc1ncnc2scc(-c3ccccc3)c12)C1CCS(=O)(=O)C1 (stereo not drawn) | – | –
O=C(NCc1ccccc1)C(c1cccs1)N(Cc1cccs1)C(=O)c1cnccn1 (stereo not drawn) | -6 | –
CCOC(=O)Cn1nnc2c(sc3nc4c(c(-c5ccccc5)c32)CCC4)c1=O | – | ·
CCc1ccc(C2C(C#N)=C(N)OC3=C2C(=O)CCC3)s1 (stereo not drawn) | – | –
Cc1cc(C)cc(NC(=O)C(OC(=O)C2=COCCO2)c2ccccc2)c1 (stereo not drawn) | -6.6 | –
CCOc1ccc(C(=O)N/N=C/c2ccc(-c3ccc(S(=O)(=O)Nc4ncccn4)cc3)o2)cc1 | – | –
Cc1ccc(NC(=O)CN(c2ccc(Cl)cc2)S(=O)(=O)c2cc([N+](=O)[O-])ccc2Cl)c(C)c1 | -7.9 | –
O=C(CO/N=C/c1ccccc1OC(F)F)N1CCc2ccccc21 | – | ·
SMILES | KCNQ2 inh | KCNQ2 enhance
O=C(C1=C[C@H](c2csc3ccccc23)C[C@H](OCc2ccc(CO)cc2)O1)N1CCCCCCC1 | -5.6 | –
Cc1ccc(C)c(C(=O)OCC(=O)Nc2ccc(N3CCOCC3)cc2)c1 | – | –
CC(C)(C)SCCNC(=O)COc1ccc(Cl)cc1 | – | ·
c1ccc(-c2nnc(-c3c[nH]c4ccccc34)nc2-c2ccccc2)cc1 | -6.8 | –
O=C(NNS(=O)(=O)c1ccc2ccccc2c1)c1cc(-c2ccccn2)nc2ccccc12 | – | ·
COc1ccc(/C=C(/NC(=O)c2ccco2)C(=O)N2CCCCC2)cc1 | – | ·
CC(C)(C)OC(=O)N1CCC(c2cc(=O)n3[nH]cc(C(=O)Nc4ccc(F)c(Cl)c4)c3n2)CC1 | – | –
Cc1cccc(NCc2ccccc2OCc2ccccc2F)c1 | -5.5 | –
O=C(c1ccc(Cl)c(Cl)c1)N1CCC(=O)N(C(COCc2ccccc2)Cc2ccccc2)CC1 (stereo not drawn) | -5.75 | –
CCn1c(C)c(C)c2cc(C(=O)Nc3cccc(Cl)c3)ccc21 | -6.6 | –
Cc1ccc(-c2ccc(/C=N/NC(=O)Cc3nnc(N)s3)o2)cc1Cl | – | ·
COCCNC(=O)[C@@]1(C)C=C[C@@H](Cc2ccccc2)N1C(=O)c1ccccc1 | – | –
Cc1ccc(N=C2S/C(=C\c3cn(CC(=O)O)c4ccccc34)C(=O)N2C)cc1 | – | ·
N/C(=N\OC(=O)c1cc(-c2ccccc2)nc2ccccc12)c1cccnc1 | – | ·
COc1cccc(OC)c1C(=O)Nc1ccc2c(c1)N(S(=O)(=O)c1cccs1)CCC2 | – | –
C(=C\c1ccccc1)/CSc1nnc(-c2ccccc2)n1Cc1ccco1 | -5.9 | –
CCc1ccc(N2C(=O)CC(N(CC3CCCO3)C(=O)/C=C/C(=O)O)C2=O)cc1 (stereo not drawn) | – | –
Cc1ccc2c(c1)C1CN(C)CCC1N2C(=O)COc1ccc(N(C)C(=O)C(C)(C)C)cc1 (stereo not drawn) | – | ·
CCCCOC(=O)n1c(=S)oc2cc(Cl)ccc21 | – | –
CC(C)(C)C(=O)[C@H]1[C@H](c2ccccc2)[C@@]2(N=C(c3ccccc3)OC2=O)C2c3ccccc3C=NN21 (stereo partly drawn) | -6.2 | –
COc1ccc(Cl)cc1NC(=O)CN(C)C1CCCCC1 | – | ·
OC(COCc1ccccc1)CN1CCc2ccccc2C1 (stereo not drawn) | – | –
CCOP(=O)(OCC)C(NC(=O)c1cccs1)c1ccccc1 (stereo not drawn) | – | –
CC(C)C1=CC2=CCC3C(C)(C(=O)O)CCCC3(C)C2CC1 (stereo not drawn) (tested in a mixture with another compound) | -5.8 | –
CCOC(=O)CC1C(=O)NCCN1c1nc2ccc(C)cn2c(=O)c1/C=C1\SC(=S)N(C(C)CC)C1=O (stereo not drawn) | -7.7 | –
SMILES | KCNQ2 inh | KCNQ2 enhance
Cc1ccccc1Nc1nc(N)nc(CSCC(=O)Nc2cccc(Br)c2)n1 | – | 27.2
Cc1nn(CCO)c2nc(-c3cccs3)cc(C(F)(F)F)c12 | – | 5.8
O=C(NCc1ccc(Cl)cc1Cl)C1CC(=O)N(Cc2ccccc2)C1 (stereo not drawn) | – | –
O=C(/C=C/c1ccco1)NC(=S)Nc1cc(C(F)(F)F)ccc1N1CCOCC1 | -7.27 | –
O=C1CCN(CCc2ccccc2)CCN1[C@H](CSc1ccccc1)c1ccccc1 | – | ·
O=C(N/N=C/c1cccc([N+](=O)[O-])c1)C1CC1c1ccccc1 (stereo not drawn) | – | 15
CCCCCN1CC(=O)N2Cc3[nH]c4ccccc4c3C[C@H]2C1=O | – | ·
Cc1ccc(CNC(=O)NC23CC4CC(CC(C4)C2)C3)cc1 | – | 11
O=C1Nc2ccccc2N(O)N1c1cc(-c2ccc(Cl)cc2)[nH]n1 | – | –
CCC(=O)OCC(=O)Nc1ccc(OC)cc1[N+](=O)[O-] | – | ·
Cc1cc(/C=N/n2cnnc2)c(C)n1-c1ccc(OCc2ccc(F)cc2)cc1 | -6.2 | –
Cc1ccc2nc(Cl)c(CN(Cc3cccs3)C(=O)C3CC3)cc2c1 | – | ·
COc1cc2ccc(=O)oc2c(CC=C(C)C)c1OC | – | –
CCOC(=O)C1=C(C)NC(SCC(=O)OC)=C(C#N)C1c1ccc(C(=O)OC)cc1 (stereo not drawn) | – | ·
COc1ccc(C(C(=O)NC2CCCC2)N(C(=O)c2snc(-c3ccc(F)cc3)c2N)c2ccc(OC)cc2)cc1 (stereo not drawn) | -5.7 | –
CC(NC(=S)NCCN1CCOCC1)C12CC3CC(CC(C3)C1)C2 (stereo not drawn) | – | –
C=CCn1c(SCc2csc(C)n2)nc2sc3c(c2c1=O)CCC(C)C3 (stereo not drawn) | – | ·
CC(C)C[C@H](NC(=O)OC(C)(C)C)c1nnc(SCc2cccc(F)c2)o1 | -7.5 | –
CCOC(=O)N1CCN(C(=O)c2cccc(N3C(=O)NC4CC3(C)Oc3ccccc34)c2)CC1 (stereo not drawn) | – | –
CC(C)N(C(=O)CSc1nc2ccccc2n1Cc1ccc(F)cc1)C(C)C | -7.9 | –
Cc1ccc(-c2csc(NC(=S)NC(=O)c3ccco3)n2)cc1 | – | 11
Cc1ccc(S(=O)(=O)Oc2ccc(C3C4=C(CCCC4=O)N(CCC(=O)O)C4=C3C(=O)CCC4)cc2Cl)cc1 | – | ·
